Most compounds without a hit are left out; they make up all but 8.2% or so of the library.
KB-3-1 tox – kills parental KB-3-1 adenocarcinoma cells. 400,000 tested, 1.4% active. AID 1347075. KB-3-1 viability, CellTiter-Glo ATP luminescence, 72 h. Potency, µM (top dose mostly 46.1 µM), hits mostly cytotoxic; also: % is scaled to controls: 0 for no effect and ±100 for the full control effect; nearly all actives have a fitted effect of over 60% in size
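Screening of KB-3-1 cells (DMEM, 10% FBS, phenol-red free) ran from lowest to highest compound concentration; after 72 h at 37 °C viability was read luminescently and curves fitted.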
SW480 rereplic – inducers of DNA re-replication in SW480 colon cancer cells; Potency, µM (titrated, usually from 46.1 µM), for the others: at the top dose re-replication activation, most hits filed as activators; SW480 DNA re-replication, Hoechst DNA content imaging, 48 h; AID 624297; 340,000 tested, 1.8% active; also: % of control where 0% means no effect; nearly all actives have a fitted effect of over 55% in size
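Readout is total intensity of Hoechst-stained nuclei, excited at 405 nm and collected at 500-530 nm. Compound treatment lasted 48 hr at 37 C in 5% CO2 before staining.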
ELG1 DNA repair – inhibitors of ELG1-dependent DNA repair in HEK293T cells; Potency, µM (highest dose often 46.1 µM), inactives show at the top dose activity change, negative = inhibition, actives largely listed as inhibitors; HEK293T ELG1-luciferase reporter, luminescence, 16 h; DNA damage induced by 5-fluorouridine; 330,000 tested, 2.3% active; also: % is scaled to controls: 0 for no effect and ±100 for the full control effect; nearly all actives have a fitted effect of over 55% in size
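Cells (2,000 per well) received 5-fluorouridine plus test compound or DMSO and were incubated 16 hr at 37 °C, 5% CO2. Luciferase activity was read by luminescence 30 min after ONE-Glo addition; signal suppression marked inhibition of damage-induced ELG1 function.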
KB-V1 MDR tox – KB-V1 MDR subline cytotoxicity | KB-V1 MDR cells viability, CellTiter-Glo, 72 h | Potency, µM (doses to about 46.1 µM), most hits filed as cytotoxic | 400,000 tested, 3.4% active | AID 1347076; also: % is scaled to controls: 0 for no effect and ±100 for the full control effect; nearly all actives have a fitted effect of over 60% in size
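Cells of the MDR subline KB-V1 are plated, dosed with compound at multiple concentrations, and incubated 72 h at 37 degrees C; CellTiter-Glo is then added and luminescence read after 10 min.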
MCF10A rereplic – induces DNA re-replication in MCF 10a normal breast cells. MCF 10A DNA re-replication, Hoechst nuclear intensity, 48 h. Potency, µM (doses to about 46.1 µM), inactives show at the highest dose activity, positive = re-replication, hits mostly activators. 350,000 tested, 2.9% active. AID 624296; also: % of control where 0% means no effect; nearly all actives have a fitted effect of over 50% in size
Numbers without * were called inactive; i = inactive; ? = inconclusive; / = no result shown; [ ] = dose if it differs, or a comment. Calls follow the shape of the dose curve; as a rule, active = well fitted curve in the direction sought with a large enough effect; inconclusive = small, poorly fitted or top-dose-only effect, or another doubt; inactive = no such curve, though single readings can be large; an effect the other way counts as inactive or inconclusive. Potency is read from the fitted curve at half-maximal effect.

SMILES | KB-3-1 tox | SW480 rereplic | ELG1 DNA repair | KB-V1 MDR tox | MCF10A rereplic
O=C(N/N=C/c1cc(Br)c(Br)o1)c1ccc2c(c1)OCCO2 | i | 0% | ? | ? | 13µM*
CCc1ccc2nc(-c3cccc(C)c3)nc(SCC(=O)NCC3CCCO3)c2c1 (centres undefined) | i | -4% | -5% | 2.6µM* | -4%
Cn1ncc(Cl)c1C(=O)NCc1ccc(Cl)cc1 | ? | ? | ? | 3.7µM* | -67%
CCCOc1ccc(/C=N/Nc2cc(N3CCOCC3)ncn2)c(O)c1 | 12µM* | ? | 2.9µM* | i | 15%
CSc1ccc(C(=O)C2CCCN(S(=O)(=O)N(C)C)C2)cc1 (centres undefined) | ? | -2% | ? | 21µM* | -2%
COc1ccccc1C(C)NC(=O)c1ccc(S(=O)(=O)NCc2ccco2)cc1 (centres undefined) | ? | ? | -5% | i | 0%
COc1ccc(C2C(C#N)=C(N)N(c3sc4c(c3C#N)CCCC4)C3=C2C(=O)CC(C)(C)C3)cc1 (centres undefined) | i | 4% | -12% | 5.8µM* | 20%
COc1ccc(NC(=O)C(C)n2nc(-c3cc(C)ccc3C)c3c(c2=O)CCCC3)cc1 (centres undefined) | i | / | / | ? | /
CC1CCN(c2oc(-c3ccc(COc4ccccc4)o3)nc2C#N)CC1 | i | / | / | i | /
CC(C)C[C@H]1CN(CCCC[C@H]2CNC(=O)C(=O)N2Cc2ccccc2)C(=O)C(=O)N1CCc1ccc(O)cc1 | i | / | / | i | /
COc1ccc(CNC(=O)Cn2c(-c3ccccc3)cc(C(C)=O)c2C)cc1OC | i | / | / | ? | /
C=CCn1c(N2CCCCCC2)nc2c1c(=O)n(C)c(=O)n2C | i | -9% | ? | 16µM* | 0%
Cc1ccc(C(=O)CSc2ncc3c(n2)-c2ccccc2N(Cc2ccc(Cl)cc2)S3(=O)=O)cc1 | i | / | / | i | /
CC1CCN(S(=O)(=O)c2ccc3c(c2)C(=NO)c2cc(S(=O)(=O)N4CCC(C)CC4)ccc2-3)CC1 | ? | ? | 5.2µM* | i | 0.52µM*
O=C(NCc1nnc(SCC(=O)N2CCCc3ccccc32)n1-c1ccccc1)c1cccc2ccccc12 | ? | 11% | ? | 16µM* | 18%
COc1ccc(-c2cc(C(=O)NCc3ccco3)c3ccccc3n2)cc1OC | ? | 1% | / | ? | ?
Cc1ccccc1NC(=O)c1c(C)oc2ccc(O)c(CN3CCOCC3)c12 | i | / | / | i | /
O=C(Nc1nnc(SCc2ccc(F)cc2)s1)c1ccccn1 | ? | 13µM* | ? | ? | ?
Cc1ccc(S(=O)(=O)NCCC(=O)Nc2ccc(Cl)c(Cl)c2)cc1 | ? | -3% | -29% | 15µM* | ?
COc1ccc(S(=O)(=O)Nc2ccccc2)cc1 | i | 20% | / | i | 0%
CC1=NN(c2nc(-c3ccc(C)cc3)cs2)C(=O)C1N=Nc1ccccc1O (centres undefined) | i | 0.73µM* | ? | i | ?
CCN1CCCC1CNC(=O)c1cn(C)c2ccc(S(=O)(=O)N3CCCCCC3)cc2c1=O (centres undefined) | i | 0% | -4% | i | -3%
CN1/C(=C\C(=O)c2cccnc2)C(C)(C)c2ccccc21 | i | ? | 0% | ? | 16%
O=C(c1ccco1)N(Cc1cc2ccccc2[nH]c1=O)C1CCCCC1 | i | 0% | ? | i | -3%
COc1cc(-c2nn3c(C4CCCCC4)nnc3s2)cc(OC)c1OC | i | 0%[9.22 µM] | 5.8µM* | ? | ?
SMILES | KB-3-1 tox | SW480 rereplic | ELG1 DNA repair | KB-V1 MDR tox | MCF10A rereplic
CCOc1ccc(CNS(=O)(=O)c2ccc(-c3coc(C)n3)cc2)cc1OC | ? | / | / | 23µM* | /
COc1cccc2c1OCC(CN1CCN(Cc3ccccc3F)C(CCO)C1)=C2 (centres undefined) | i | ? | ? | ? | 0.73µM*
O=C1c2cc(S(=O)(=O)N3CCOCC3)ccc2-c2ccc(S(=O)(=O)N3CCOCC3)cc21 | ? | / | / | i | /
O=C1/C(=C/c2cccs2)SC(=S)N1CCC(=O)N1CCCCC1CCO (centres undefined) | i | 7% | ? | i | 16%
CCn1c(=O)cc(SCC(=O)N(C)Cc2ccccc2)c2ccccc21 | i | -9% | ? | 4.6µM* | 0%
c1ccc2c(c1)Nc1cc3ccccc3cc1S2 | i | 3% | ? | i | ?
COc1ccc2c(c1)c(C(=O)CN1CCN(C(=O)c3ccco3)CC1)c(C)n2C | i | -6% | 9% | 23µM* | ?
Cc1cc(NC(=O)CCS(=O)(=O)c2cc(Br)cc3c2N(C(=O)C2CC2)CC3)ccc1Br | i | / | / | ? | /
CCS(=O)(=O)c1ncc(N(Cc2ccco2)Cc2sccc2C)c(C(=O)Nc2ccc(C)cc2C)n1 | i | / | / | i | /
CCN1CCN(CCNC(=O)c2ccc(/C=C3\Sc4ccccc4N(Cc4ccccc4F)C3=O)cc2)CC1 | i | 18µM* | -2% | ? | 13µM*
Cc1[nH]c2ccccc2c1C(O)CN1CCN(c2cccc(C(F)(F)F)c2)CC1 (centres undefined) | 15µM* | -2%[9.22 µM] | 15µM* | ? | ?
COc1ccc(-n2c(-c3ccco3)nc3c(cnn3-c3ccc(Cl)cc3)c2=O)cc1 | ? | / | / | i | /
CCCCCNCC(=O)Nc1cccc(C(=O)Nc2cccc(C(F)(F)F)c2)c1 | ? | 18% | 3% | 23µM* | ?
Cc1ncc(CO)c(/C=N/NC(=O)c2cc(Br)ccc2O)c1O | i | -109% | 16µM* | i | 2%
Cc1ccc(NC(=O)CN(C)C(=O)C(C)N2CCN(Cc3ccccc3C)CC2)cc1 (centres undefined) | i | 1% | -1% | 9.2µM* | 0%
COc1ccc(C(=O)NC(c2ccco2)c2cc(Cl)c3cccnc3c2O)cc1 (centres undefined) | i | / | / | ? | /
CCOc1cc(/C=C2/SC(=S)N(CC3CCCO3)C2=O)ccc1O (centres undefined) | i | ? | -17% | i | ?
Nc1cccc2cnccc12 | i | -7% | 0% | i | -3%
Cc1ccccc1Cn1nc(C)c(NC(=O)c2noc3c2CCCC3)c1C | ? | -1% | -30% | 5.2µM* | 3%
Nc1ccc(/C=C/c2cccc3cccnc23)cc1 | i | / | / | i | /
OC(CN1CCN(c2ccccc2Cl)CC1)c1ccccc1 (centres undefined) | ? | 23µM* | -24% | i | ?
COc1ccc(CNC(=O)c2ccccc2NC(=O)C2=C(C)OCCS2)cc1 | i | / | / | i | /
Cc1c(C(=O)Nc2ccccc2)cn2c(nc3ccccc32)c1C#N | i | ? | 4% | i | ?
O=S1(=O)N=C(OCc2ccccc2)c2ccccc21 | i | / | / | i | /
Cc1ccccc1-n1ncc(C(C)NS(=O)(=O)c2sccc2C)c1C (centres undefined) | / | 2% | 0% | / | ?
